Targets with a hit are over-represented here; the source holds about 7,900 in all. About 0.6% of all pairs of compound and target were hits.
What follows are targets tested with CN1CCN(c2nc(C3=C(c4c[nH]c5ccccc45)C(=O)NC3=O)c3ccccc3n2)CC1 [sotrastaurin] (assay: log2 fold change, soluble protein after heating vs DMSO (PISA); higher = thermal stabilisation; K562 cells, 10 uM, 30 min; active = over 0.2 and 3.5 SD of the protein, either way, in both replicates (recomputed)).
Method in brief: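 Aliquots of K562 cells (2×10^6 cells/mL) treated with 10 μM compound for 30 min were heated for 3 min over 48°C-58°C. After pooling and extraction in PBS with 0.5% NP-40 at 4°C, soluble protein from a 21,000xg, 90 min spin was quantified by TMTpro 16plex LC-MS/MS with channel sums equalised. Thermal stability is expressed against control samples, from duplicates, as a log2 fold change.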

UniProt Q86UP2, sequence (Q86UP2 whole entry, looked up): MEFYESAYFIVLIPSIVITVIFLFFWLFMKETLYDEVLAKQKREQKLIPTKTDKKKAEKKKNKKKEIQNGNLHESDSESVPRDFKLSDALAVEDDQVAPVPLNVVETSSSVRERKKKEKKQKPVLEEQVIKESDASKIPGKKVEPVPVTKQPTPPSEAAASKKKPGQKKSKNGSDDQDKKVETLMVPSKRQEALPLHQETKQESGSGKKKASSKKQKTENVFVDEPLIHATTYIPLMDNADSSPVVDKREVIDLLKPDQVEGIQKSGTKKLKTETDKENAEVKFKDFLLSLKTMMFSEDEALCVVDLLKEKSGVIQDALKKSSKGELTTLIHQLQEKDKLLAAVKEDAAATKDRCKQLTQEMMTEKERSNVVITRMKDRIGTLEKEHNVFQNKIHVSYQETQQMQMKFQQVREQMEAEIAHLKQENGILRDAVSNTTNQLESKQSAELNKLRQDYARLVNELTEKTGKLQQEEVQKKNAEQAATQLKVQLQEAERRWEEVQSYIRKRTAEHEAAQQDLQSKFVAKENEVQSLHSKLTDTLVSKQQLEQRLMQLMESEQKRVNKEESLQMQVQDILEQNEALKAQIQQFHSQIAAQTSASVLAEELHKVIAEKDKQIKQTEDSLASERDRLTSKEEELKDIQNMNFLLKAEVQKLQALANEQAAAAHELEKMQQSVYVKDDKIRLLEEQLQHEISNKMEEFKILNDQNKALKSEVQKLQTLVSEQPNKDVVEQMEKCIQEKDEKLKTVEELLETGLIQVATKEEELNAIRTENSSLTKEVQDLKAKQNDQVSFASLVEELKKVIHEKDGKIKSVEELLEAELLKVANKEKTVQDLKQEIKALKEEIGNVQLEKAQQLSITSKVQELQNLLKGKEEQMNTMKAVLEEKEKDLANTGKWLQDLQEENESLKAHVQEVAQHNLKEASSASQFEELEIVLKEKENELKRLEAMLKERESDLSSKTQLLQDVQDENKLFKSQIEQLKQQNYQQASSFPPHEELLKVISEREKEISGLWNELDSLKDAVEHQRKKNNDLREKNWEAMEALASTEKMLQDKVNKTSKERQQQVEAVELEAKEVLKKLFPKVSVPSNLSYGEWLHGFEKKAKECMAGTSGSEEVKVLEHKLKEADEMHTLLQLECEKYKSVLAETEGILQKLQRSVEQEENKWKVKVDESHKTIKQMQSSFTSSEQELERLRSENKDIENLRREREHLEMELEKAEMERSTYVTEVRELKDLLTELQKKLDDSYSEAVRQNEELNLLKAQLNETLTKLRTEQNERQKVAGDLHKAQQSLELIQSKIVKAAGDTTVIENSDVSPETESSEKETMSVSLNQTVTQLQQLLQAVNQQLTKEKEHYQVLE
UniProt Q9NQG6, sequence (Q9NQG6 whole entry, looked up): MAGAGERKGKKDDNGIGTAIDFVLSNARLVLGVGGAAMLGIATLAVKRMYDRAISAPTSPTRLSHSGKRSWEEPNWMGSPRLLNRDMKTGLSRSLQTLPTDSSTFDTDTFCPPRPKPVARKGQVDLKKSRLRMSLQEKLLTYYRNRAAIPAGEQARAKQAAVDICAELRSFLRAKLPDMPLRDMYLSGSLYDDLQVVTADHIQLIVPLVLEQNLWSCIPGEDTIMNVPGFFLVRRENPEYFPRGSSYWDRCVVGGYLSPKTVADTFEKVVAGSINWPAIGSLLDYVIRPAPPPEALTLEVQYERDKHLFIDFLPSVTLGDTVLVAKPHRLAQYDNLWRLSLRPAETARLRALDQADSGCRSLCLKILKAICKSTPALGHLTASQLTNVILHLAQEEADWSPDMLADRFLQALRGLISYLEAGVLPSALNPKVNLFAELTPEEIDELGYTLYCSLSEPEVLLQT
UniProt Q07820, sequence (Q07820 whole entry, looked up): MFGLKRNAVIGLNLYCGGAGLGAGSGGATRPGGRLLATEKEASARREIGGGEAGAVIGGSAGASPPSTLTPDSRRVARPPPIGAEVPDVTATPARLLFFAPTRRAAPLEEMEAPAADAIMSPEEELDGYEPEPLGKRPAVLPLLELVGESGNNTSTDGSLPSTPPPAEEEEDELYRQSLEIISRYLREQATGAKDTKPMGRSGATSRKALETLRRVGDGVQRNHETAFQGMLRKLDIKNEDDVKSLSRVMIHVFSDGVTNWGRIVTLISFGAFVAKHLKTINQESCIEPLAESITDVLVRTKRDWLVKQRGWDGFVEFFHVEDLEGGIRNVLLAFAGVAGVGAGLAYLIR
UniProt P52732, sequence (P52732 whole entry, looked up): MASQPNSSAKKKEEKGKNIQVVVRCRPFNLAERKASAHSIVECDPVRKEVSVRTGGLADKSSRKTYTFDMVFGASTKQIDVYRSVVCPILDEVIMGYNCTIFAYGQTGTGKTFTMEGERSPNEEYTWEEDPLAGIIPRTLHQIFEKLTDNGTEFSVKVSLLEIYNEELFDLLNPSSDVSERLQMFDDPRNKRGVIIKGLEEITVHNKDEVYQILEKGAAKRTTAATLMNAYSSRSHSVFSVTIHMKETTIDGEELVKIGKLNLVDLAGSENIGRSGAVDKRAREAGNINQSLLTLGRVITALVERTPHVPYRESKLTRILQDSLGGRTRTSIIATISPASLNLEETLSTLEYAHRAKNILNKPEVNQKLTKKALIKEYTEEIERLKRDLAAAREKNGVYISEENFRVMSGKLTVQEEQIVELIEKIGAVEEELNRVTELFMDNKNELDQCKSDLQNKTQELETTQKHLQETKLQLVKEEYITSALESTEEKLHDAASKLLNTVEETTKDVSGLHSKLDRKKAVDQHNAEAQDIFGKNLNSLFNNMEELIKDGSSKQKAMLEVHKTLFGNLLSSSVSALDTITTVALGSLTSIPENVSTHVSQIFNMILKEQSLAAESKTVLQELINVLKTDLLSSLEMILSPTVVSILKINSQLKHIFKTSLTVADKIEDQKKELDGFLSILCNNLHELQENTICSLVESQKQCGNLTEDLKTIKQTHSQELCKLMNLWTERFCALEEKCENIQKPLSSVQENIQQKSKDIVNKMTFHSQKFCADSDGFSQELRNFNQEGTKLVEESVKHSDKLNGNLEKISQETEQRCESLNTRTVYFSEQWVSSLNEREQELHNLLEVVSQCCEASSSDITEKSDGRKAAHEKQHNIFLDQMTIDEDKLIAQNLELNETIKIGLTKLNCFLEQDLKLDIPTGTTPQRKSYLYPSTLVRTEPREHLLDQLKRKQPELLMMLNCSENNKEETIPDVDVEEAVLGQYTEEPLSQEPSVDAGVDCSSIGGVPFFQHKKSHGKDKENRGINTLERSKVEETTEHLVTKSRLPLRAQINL
UniProt Q9Y383, sequence (Q9Y383 whole entry, looked up): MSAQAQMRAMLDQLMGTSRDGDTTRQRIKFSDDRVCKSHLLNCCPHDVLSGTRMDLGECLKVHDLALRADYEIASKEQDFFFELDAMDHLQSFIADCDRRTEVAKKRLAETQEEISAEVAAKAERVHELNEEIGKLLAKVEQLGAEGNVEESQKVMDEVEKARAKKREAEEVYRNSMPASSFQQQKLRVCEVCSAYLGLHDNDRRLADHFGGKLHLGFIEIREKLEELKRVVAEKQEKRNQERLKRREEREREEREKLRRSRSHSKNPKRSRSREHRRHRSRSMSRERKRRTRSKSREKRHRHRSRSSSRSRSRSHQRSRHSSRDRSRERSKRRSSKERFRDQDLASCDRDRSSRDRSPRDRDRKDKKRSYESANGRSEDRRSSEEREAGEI
UniProt Q9UHB6, sequence (Q9UHB6 whole entry, looked up): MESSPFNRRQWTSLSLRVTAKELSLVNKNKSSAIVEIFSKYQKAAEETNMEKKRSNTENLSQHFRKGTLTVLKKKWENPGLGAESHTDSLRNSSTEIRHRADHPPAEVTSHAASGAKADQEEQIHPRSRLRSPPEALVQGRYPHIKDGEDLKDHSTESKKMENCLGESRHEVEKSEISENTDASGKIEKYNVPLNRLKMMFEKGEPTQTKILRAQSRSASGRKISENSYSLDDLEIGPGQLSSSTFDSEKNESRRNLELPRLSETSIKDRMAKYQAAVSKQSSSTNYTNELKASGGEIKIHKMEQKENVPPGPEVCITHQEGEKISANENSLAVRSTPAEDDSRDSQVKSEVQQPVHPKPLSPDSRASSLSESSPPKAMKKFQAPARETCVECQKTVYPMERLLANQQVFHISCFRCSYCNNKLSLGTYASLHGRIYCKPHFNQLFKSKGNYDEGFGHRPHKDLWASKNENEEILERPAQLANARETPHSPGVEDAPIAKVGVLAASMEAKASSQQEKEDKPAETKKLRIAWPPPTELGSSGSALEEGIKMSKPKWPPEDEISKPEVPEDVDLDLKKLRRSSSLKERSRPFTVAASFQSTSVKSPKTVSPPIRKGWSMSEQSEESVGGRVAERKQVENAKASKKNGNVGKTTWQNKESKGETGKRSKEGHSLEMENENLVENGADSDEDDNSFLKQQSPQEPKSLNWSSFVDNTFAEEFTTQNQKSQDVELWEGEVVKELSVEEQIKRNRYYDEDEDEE
UniProt O95232, sequence (O95232 whole entry, looked up): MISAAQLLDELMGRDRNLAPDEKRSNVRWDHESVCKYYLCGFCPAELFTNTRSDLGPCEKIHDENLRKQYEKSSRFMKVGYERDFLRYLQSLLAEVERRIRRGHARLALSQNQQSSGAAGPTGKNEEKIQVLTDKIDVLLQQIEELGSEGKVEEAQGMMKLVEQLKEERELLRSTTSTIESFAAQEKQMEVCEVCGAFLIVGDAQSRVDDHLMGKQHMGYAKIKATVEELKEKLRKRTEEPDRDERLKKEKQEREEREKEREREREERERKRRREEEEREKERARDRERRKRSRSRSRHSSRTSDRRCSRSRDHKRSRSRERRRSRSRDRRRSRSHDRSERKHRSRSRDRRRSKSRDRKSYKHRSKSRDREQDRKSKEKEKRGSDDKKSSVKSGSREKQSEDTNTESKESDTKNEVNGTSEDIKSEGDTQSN
UniProt P33947, sequence (P33947 whole entry, looked up): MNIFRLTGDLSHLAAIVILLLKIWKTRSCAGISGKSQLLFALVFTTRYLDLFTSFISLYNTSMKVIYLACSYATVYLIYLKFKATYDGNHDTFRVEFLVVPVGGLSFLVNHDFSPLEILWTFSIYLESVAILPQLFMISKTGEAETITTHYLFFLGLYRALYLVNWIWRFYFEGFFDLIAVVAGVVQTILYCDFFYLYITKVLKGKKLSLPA

Question: For IWS1 (UniProt Q96ST2), which log2 fold change is on record?
Answer: 0.021 (inactive)

Question: LUC7L2 (UniProt Q9Y383) was tested. Which log2 fold change did it give?
Answer: -0.01 (inactive)

Question: Which log2 fold change does the source give for MARK3 (UniProt P27448) here?
Answer: -0.434 (active)

Question: For MIEF1 (UniProt L0R8F8), which log2 fold change is on record?
Answer: -0.008 (inactive)

Question: How did the log2 fold change turn out when KIF11 (UniProt P52732) was run?
Answer: -0.2 (inactive)

Question: For LPIN3 isoform 2 (UniProt Q9BQK8), which log2 fold change is on record?
Answer: 0.171 (inactive)

Question: With INPP5B (UniProt P32019) as the target, how does the log2 fold change read?
Answer: -0.079 (inactive)

Question: With LNPEP (UniProt Q9UIQ6) as the target, how does the log2 fold change read?
Answer: 0.037 (inactive)

Question: Which log2 fold change does the source give for KDM1A isoform 2 (UniProt O60341) here?
Answer: -0.139 (inactive)

Question: IPO13 (UniProt O94829) was tested. Which log2 fold change did it give?
Answer: -0.123 (inactive)

Question: For MIEF1 (UniProt Q9NQG6), which log2 fold change is on record?
Answer: -0.042 (inactive)

Question: How did the log2 fold change turn out when KDELR2 (UniProt P33947) was run?
Answer: 0.061 (inactive)

Question: Which log2 fold change does the source give for KTN1 (UniProt Q86UP2) here?
Answer: -0.07 (inactive)

Question: With KHDRBS1 (UniProt Q07666) as the target, how does the log2 fold change read?
Answer: 0.018 (inactive)

Question: KSR1 (UniProt Q8IVT5) was tested. Which log2 fold change did it give?
Answer: -0.149 (inactive)

Question: Which log2 fold change does the source give for LUC7L3 (UniProt O95232) here?
Answer: 0.013 (inactive)

Question: With LAMP2 (UniProt P13473) as the target, how does the log2 fold change read?
Answer: 0.123 (inactive)

Question: With MED1 (UniProt Q15648) as the target, how does the log2 fold change read?
Answer: -0.092 (inactive)

Question: With MICU2 (UniProt Q8IYU8) as the target, how does the log2 fold change read?
Answer: -0.001 (inactive)

Question: Which log2 fold change does the source give for ILK (UniProt Q13418) here?
Answer: 0.043 (inactive)

Question: With KIF13A (UniProt Q9H1H9) as the target, how does the log2 fold change read?
Answer: 0.041 (inactive)

Question: How did the log2 fold change turn out when KIF3A (UniProt Q9Y496) was run?
Answer: -0.073 (inactive)

Question: KDM5D isoform 3 (UniProt Q9BY66) was tested. Which log2 fold change did it give?
Answer: 0.078 (inactive)

Question: KIAA1324L (UniProt A8MWY0) was tested. Which log2 fold change did it give?
Answer: 0.014 (inactive)

Question: For MIER1 isoform 12 (UniProt Q8N108), which log2 fold change is on record?
Answer: -0.024 (inactive)

Question: How did the log2 fold change turn out when MIA2 (UniProt Q96PC5) was run?
Answer: -0.106 (inactive)

Question: With LIMA1 isoform 4 (UniProt Q9UHB6) as the target, how does the log2 fold change read?
Answer: -0.109 (inactive)

Question: With METTL18 (UniProt O95568) as the target, how does the log2 fold change read?
Answer: 0.066 (inactive)

Question: For KIF21A isoform 4 (UniProt Q7Z4S6), which log2 fold change is on record?
Answer: -0.006 (inactive)

Question: For LUC7L (UniProt Q9NQ29), which log2 fold change is on record?
Answer: 0.056 (inactive)

Question: How did the log2 fold change turn out when KEL (UniProt P23276) was run?
Answer: -0.009 (inactive)

Question: LEO1 (UniProt Q8WVC0) was tested. Which log2 fold change did it give?
Answer: -0.085 (inactive)

Question: Which log2 fold change does the source give for LARP4 isoform 4 (UniProt Q71RC2) here?
Answer: -0.051 (inactive)

Question: How did the log2 fold change turn out when MFF (UniProt Q9GZY8) was run?
Answer: -0.027 (inactive)

Question: How did the log2 fold change turn out when MFN1 (UniProt Q8IWA4) was run?
Answer: 0.016 (inactive)

Question: Which log2 fold change does the source give for MCL1 (UniProt Q07820) here?
Answer: -0.114 (inactive)

Question: LYN (UniProt P07948) was tested. Which log2 fold change did it give?
Answer: -0.08 (inactive)

Question: How did the log2 fold change turn out when ILVBL (UniProt A1L0T0) was run?
Answer: 0.135 (inactive)

Question: KCTD2 (UniProt Q14681) was tested. Which log2 fold change did it give?
Answer: 0.226 (inactive)
